# Sampled rows, rich in hits. Any-hit rate of the full collection: about 7.4%.
# ELG1 genotox = qHTS screen for small molecules that induce genotoxicity in human embryonic kidney (HEK293T) cells expressing luciferase-tagged ELG1. HEK293T ELG1-luciferase reporter, luminescence, 16 h. Potency, µM (highest dose often 46 µM), for the others: at the top dose activity change, positive = activation, hits mostly activators. 1.3% of 330,000 active. AID 504466, 2011; also: % of control where 0% means no effect; nearly all actives have a fitted effect of over 60% in size
#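 HEK293T cells expressing luciferase-tagged ELG1 were treated with compound or DMSO for 16 hr at 37°C. Luciferase activity was then read after 30 min with ONE-Glo at room temperature; rising signal flags genetic stress.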
# SMN2 splice up = qHTS Assay for Enhancers of SMN2 Splice Variant Expression; Potency, µM (top dose mostly 46.1 µM), for the others: at the top dose activity change, positive = activation, most hits filed as activators; 2.8% of 210,000 active; HEK293 SMN2-luciferase splicing reporter, luminescence, 30-36 h; also: % of control where 0% means no effect; nearly all actives have a fitted effect of over 55% in size
#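 HEK293 cells carry an SMN2 minigene-luciferase reporter in which exon 7 inclusion puts luciferase in frame. Cells were seeded at 2000 cells/well, attached for 10-12 hours, then exposed to compounds for 30-36 hours at 37C before ONE-Glo luminescence.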
# Rab9 promoter act = qHTS Assay for Rab9 Promoter Activators | Huh7 Rab9 promoter-luciferase reporter, luminescence, 24 h | Potency, µM (highest dose often 9.22 µM), for the others: at the highest dose activation, negative = inhibition, actives largely listed as activators | 2.8% of 320,000 active | AID 485297, 2010; also: % of control where 0% means no effect; nearly all actives have a fitted effect of over 60% in size
#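 Rab9 promoter-driven luciferase in stably transfected Huh7 cells; 1500 cells/well rested 2 h, exposed to compound in DMSO for 24 h at 37 °C, 5% CO2. Luminescence read 10 min after adding luciferase reagent at ambient temperature.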
# NPC1 promoter act = qHTS Assay for NPC1 Promoter Activators. AID 485313, 2010. Potency, µM (top dose mostly 9.22 µM), for the others: at the top dose activation, most hits filed as activators. Huh7 NPC1 promoter luciferase reporter, 24 h. 2.4% of 320,000 active; also: % of control where 0% means no effect; nearly all actives have a fitted effect of over 60% in size
#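 Luminescence from an NPC1 promoter-driven luciferase reporter in stably transfected Huh7 cells was measured after 24 h compound treatment at 37 °C, followed by 10 min ambient incubation with luciferase detection reagent.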
# FLuc modulator = qHTS profiling assay for firefly luciferase inhibitor/activator using purifed enzyme and Km concentrations of substrates (counterscreen for miR-21 project) | purified FLuc, Km substrates, luminescence inhibition | Potency, µM (titrated, usually from 57.5 µM), without a hit: top-dose activity change, negative = inhibition, actives largely listed as inhibitors | 6.9% of 360,000 active | Luciferin 4-monooxygenase (Photinus pyralis), P08659;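 also: plate controls were vehicle for no effect and reference inhibitor for full effect; nearly all actives have a fitted effect of over 55% in size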
# Target sequence (P08659 whole entry, looked up): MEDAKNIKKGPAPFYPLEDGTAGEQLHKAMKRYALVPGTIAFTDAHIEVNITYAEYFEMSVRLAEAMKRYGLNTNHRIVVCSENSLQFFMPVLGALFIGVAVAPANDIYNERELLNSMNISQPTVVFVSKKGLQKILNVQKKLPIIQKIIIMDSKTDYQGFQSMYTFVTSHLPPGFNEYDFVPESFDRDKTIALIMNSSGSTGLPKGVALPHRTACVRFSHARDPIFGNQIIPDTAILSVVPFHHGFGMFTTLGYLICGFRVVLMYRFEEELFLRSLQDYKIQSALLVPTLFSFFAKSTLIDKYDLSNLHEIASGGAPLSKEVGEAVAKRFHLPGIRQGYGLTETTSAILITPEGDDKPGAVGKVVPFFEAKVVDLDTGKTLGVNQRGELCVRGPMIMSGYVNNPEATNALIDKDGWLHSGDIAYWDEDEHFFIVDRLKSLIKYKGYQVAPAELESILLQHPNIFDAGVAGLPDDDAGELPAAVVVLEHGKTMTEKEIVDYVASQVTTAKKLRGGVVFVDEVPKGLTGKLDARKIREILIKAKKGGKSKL
#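 Biochemical qHTS of compounds, final roughly 60 µM downward over six points, against 10 nM purified firefly luciferase using Km concentrations of substrates (10 uM D-luciferin, 10 uM ATP) in Tris acetate pH 7.5 buffer; luminescence output.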
# An asterisk follows results filed as active; ? = inconclusive; nt = not tested or not shown; [ ] = remark or other dose. Calls follow the shape of the dose curve; as a rule, active = well fitted curve in the direction sought with a large enough effect; inconclusive = small, poorly fitted or top-dose-only effect, or another doubt; inactive = no such curve, though single readings can be large; an effect the other way counts as inactive or inconclusive. Potency is read from the fitted curve at half-maximal effect.
SMILES,ELG1 genotox,SMN2 splice up,Rab9 promoter act,NPC1 promoter act,FLuc modulator
COc1cccc(OC)c1C(=O)Nc1nc(COc2ccccc2)cs1,-8%,-18%,-1%,3%,?
O=C(Nc1cccc(NC(=O)c2cccc(F)c2)n1)c1cccc(F)c1,-1%,nt,0%,-3%,19µM*
Cc1ccc(N2C(=O)c3ccccc3C2C(=O)c2cc(C)ccc2O)cc1 (stereo not given),-1%,13µM*,21%,23%,?
Clc1ccc(-c2nnn(Cc3nc4ccccc4s3)n2)cc1,?,14%,16%,8%,19µM*
O=C(CN(Cc1ccc(Cl)cc1)C(=O)CNS(=O)(=O)c1ccccc1)NCC1CCCO1 (stereo not given),2%,nt,-2%,2%,1%
COc1ccccc1NC(=O)C1=C(C)Nc2nc(SCc3ccccc3F)nn2C1c1cccs1 (stereo not given),nt,7%,nt,nt,-4%
CC(C)NCc1nnc(-c2ccc(Cl)cc2)o1,9%,nt,-7%,-2%,-10%
CN(C)CCNC(=O)C(=O)C1C(=O)Nc2ccccc21 (stereo not given),-2%,3%,9%,0%,0%
N=C1N=C(N)c2cc3ccccc3cc21,nt,13%,nt,nt,nt
CC(C)N1CCc2c(sc(NC(=O)c3ccc4ccccc4c3)c2C(N)=O)C1,9%,nt,2%,-4%,6µM*
CSc1ccccc1NC(=O)CN(C)C(=O)C1CCN(C(=O)Nc2ccccc2)CC1,-1%,nt,-3%,0%,2%
Cc1ccc(C(=O)NCC(=O)OCc2csc(-c3ccccc3)n2)cc1,?,?,-7%,13%,?
O=C(CCn1ccc2cc(S(=O)(=O)N3CCCC3)ccc21)NCc1cccc(Br)c1,nt,nt,nt,nt,4%
Cc1ccc(NC(=O)CCCn2nc(C)c3sc4ccccc4c3c2=O)c(Cl)c1,nt,nt,nt,nt,6µM*
Cc1cc(C)c(NC(=O)C(=O)NCCc2csc(-c3ccc(F)cc3)n2)c(C)c1,nt,nt,nt,nt,-9%
Cc1ccc2nc(NC(=O)/C=C/c3ccc4c(c3)OCO4)sc2c1,?,-59%,0%,4%,3%
CC1CCc2sc(C(=O)NCc3ccc(F)cc3)cc2C1 (stereo not given),6%,-8%,18%,0%,?
Nc1cc2nc[nH]c2cc1N,19%,3%,11%,-7%,15µM*
Cc1ccc(CCNC(=O)NC(C)(C)C)cc1,13%,3.5µM*,?,?,?
N#C/C(=N\Nc1ccc(Cl)cc1)C(=O)c1ccsc1,-5%,nt,-3%,12%,?
COc1ccc(OC)c(C2Nc3nc4ccccc4n3C(C)=C2C(=O)Nc2ccc(C)cc2C)c1 (stereo not given),1%,7.9µM*,-6%,-7%,6%
O/N=C/c1ccc2ccccc2n1,?,nt,2.8µM*,?,?
Fc1ccc(CSc2nnc(-c3ccco3)o2)cc1,15%,nt,?,?,?
O=C(Nc1ccc(-c2cn3ccsc3n2)cc1)C1COc2ccccc2O1 (stereo not given),-1%,9%,3.2µM*,?,27µM*
Cc1ccc(C(=O)Nc2cccc(C(=O)O)c2)cc1S(=O)(=O)N1CCCC1,nt,11µM*,nt,nt,0.095µM*
SMILES,ELG1 genotox,SMN2 splice up,Rab9 promoter act,NPC1 promoter act,FLuc modulator
CC(C)(C)c1ccc(/C=C/C(=O)N2CCN(c3ncccn3)CC2)cc1,-3%,-4%,-3%,-3%,24µM*
C=CCN1c2ccccc2[C@]23C[C@@H](C(=O)OC)N(C(=O)COCc4ccccc4)C2=NC(C(=O)OC)=C(C(=O)OC)[C@H]13,nt,5%[9.22 µM],nt,nt,nt
Cc1nn(-c2ccccc2)c(Cl)c1/C=C/C(=O)c1ccccc1,18µM*,-18%,0%,-1%,3.8µM*
O=C(N/N=C\c1ccc(F)cc1)c1ccc(F)cc1,?,?,?,?,19µM*
C/C(=N\NC(=O)c1c(Cl)c(C)nn1C)c1ccc(NC(=O)c2ccncc2)cc1,-2%,-57%,-3%,1%,4%
C/C=C\C=C/C(=O)Nc1cccc(C2=NOC3(C2)C[C@@H](C(N)=O)N(C(=O)/C=C/CC)C3)c1 (stereo not given in full),4%,nt,10%,2%,17µM*
COc1ccc(N2CC(O)=C(c3nc(-c4ccc(Br)cc4)cs3)C2=N)cc1,10%,-7%,0%,0%,-2%
O=C(O)COc1ccc2c(-c3ccccc3)cc(=O)oc2c1,10%,?,16%,10%,19µM*
O=C1N=C(N2CCCCC2)S/C1=C\c1ccncc1,-6%,nt,-6%,-4%,-9%
COc1ccc2c(CC(=O)Nc3nc(C)cs3)coc2c1,-3%,-3%,?,10%,24µM*
CC(C)Oc1ccc(C(=O)N2CCC(c3nc4ccccc4o3)CC2)cc1,nt,nt,nt,nt,5%
O=C(Nc1ccc(F)cc1)c1cc2ccccc2o1,21%,nt,3.2µM*,3.5µM*,6.7µM*
CCOC(=O)COc1ccc(C(=O)Nc2cccc(Cl)c2C)cc1,-3%,-2%,-10%,-4%,-4%
COc1ccc(CNC(=O)c2cncc(Br)c2)cc1,-4%,nt,0%,10%,3%
O=C(OCC(=O)c1ccc(Cl)s1)c1ccccn1,-1%,5%,0%,0%,7.6µM*
COc1ccc2c(c1)cc1c(=O)n(CC(=O)NCCCN3CCOCC3)nc(C)n12,3%,nt,-4%,-3%,10%
Cc1ccc(NC(=O)CCN2C(=O)OC(C)(C)C2(C)O)cc1 (stereo not given),1%,-4%,10%,-2%,6%
COc1cc(/C=C(\C#N)c2ccccn2)cc(OC)c1O,0%,nt,-1%,-7%,-4%
CCN(CC)c1nc(C)nc2c1cnn2CCc1ccccc1,12µM*,22µM*,?,?,19µM*
COc1cccc(-c2nc(-c3ccc(-c4ccccc4)nc3OC)no2)c1,nt,1%,nt,nt,2.4µM*
CCN1CCN(c2cc(C)c3cc(NC(=O)CCC(=O)N4CCN(c5ccccc5OC)CC4)ccc3n2)CC1,2%,nt,5%,14%,15µM*
Cc1ccccc1OCC(=O)NCC(=O)OCc1ccc(Br)cc1,1%,nt,10%,2%,-1%
Cc1cc(C(=O)COc2ccc(F)cc2Br)c(C)n1C,8%,13%,28%,14%,21µM*
O=C(Nc1nccs1)c1sc2ccccc2c1Cl,?,2.5µM*,1.1µM*,4µM*,0.67µM*
